Experimental findings from PubChem BioAssay are described below.

Assay [1] concerns the target Tumor necrosis factor receptor superfamily member 10B (Homo sapiens) (UniProt O14763). Put plainly: viability loss of caspase-8 NB7 cells with TRAIL – with/without TRAIL, luminescence panel, confirmation (AID 651596). To be noted: NB7 neuroblastoma + caspase-8, TRAIL sensitization, NB7 Caspase-8, with TRAIL, mean of runs, at 10 µM, stronger effect = higher value.
Test in assay [2]: as above
Particulars: NB7 neuroblastoma + caspase-8, without TRAIL, NB7 Caspase-8, without TRAIL, mean of runs, at 10 µM.

Sequence of Tumor necrosis factor receptor superfamily member 10B (Homo sapiens) (O14763 whole entry, looked up): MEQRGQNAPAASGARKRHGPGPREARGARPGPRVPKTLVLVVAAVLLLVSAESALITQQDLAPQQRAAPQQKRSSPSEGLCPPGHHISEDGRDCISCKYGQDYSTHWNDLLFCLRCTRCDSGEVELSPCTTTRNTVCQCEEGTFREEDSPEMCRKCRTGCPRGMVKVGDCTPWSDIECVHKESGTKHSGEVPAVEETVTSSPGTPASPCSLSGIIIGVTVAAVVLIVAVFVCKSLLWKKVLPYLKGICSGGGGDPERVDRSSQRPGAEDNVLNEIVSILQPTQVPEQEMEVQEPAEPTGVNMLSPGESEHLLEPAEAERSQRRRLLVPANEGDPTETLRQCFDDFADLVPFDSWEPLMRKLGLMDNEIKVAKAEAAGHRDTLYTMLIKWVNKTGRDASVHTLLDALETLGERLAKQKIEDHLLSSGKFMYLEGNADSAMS

For the compound `COc1ccc(/C(N)=N/OC(=O)c2c(-c3ccccc3Cl)noc2C)cc1OC`, the results for the activity in assay [1] and in assay [2] were 99.1% and 98.8%, respectively.

`N/C(=N\OC(=O)c1ccc2ccccc2c1)c1ccccc1Cl`: the activity in assay [1] is 99.4%; in assay [2] it was 99.2%.

Regarding `Cc1ccc2nc(-c3ccc(NC(=O)COC(=O)c4cncc(Br)c4)cc3)sc2c1`, the activity came to 60.7% in assay [1] and 60.1% in assay [2].

`CCCCc1ccc(NC(=O)c2ccc(N(C)S(C)(=O)=O)cc2)cc1`: the activity in assay [1] amounted to 25.8%; in assay [2], 19.9%.

In the case of `Fc1cccc2sc(Nc3nc4cc5c(cc4s3)OCCO5)nc12`, the results for the activity in assay [1] and in assay [2] were 40.2% and 28.4%, respectively.

As to `O=C(Oc1cccc(/C=N/NC(=O)c2ccccn2)c1)c1ccc([N+](=O)[O-])cc1`, the activity in assay [1] came out at 42.9%; in assay [2] it was 20.2%.

In the case of `Cc1ccccc1-n1nnnc1Sc1nnnn1-c1ccccc1`, the activity in assay [1] is 46.1%; in assay [2] it was 91.3%.

In the case of `O=C1c2cc(F)ccc2-n2c1nc1ccccc1c2=O`, the activity in assay [1] came out at 32.5%; in assay [2], 25.7%.

Turning to `COCCn1c(C)cc(C(=O)COC(=O)c2n[nH]c3ccccc23)c1C`, the activity in assay [1] worked out at 88.7%; in assay [2] it was 86.9%.

As to `COc1cccc(N=c2oc3ccc(OC)cc3cc2-c2nc3ccccc3[nH]2)c1`, the values for the activity in assay [1] and in assay [2] were 12.8% and 18.1%, respectively.

As to `CSc1ncccc1C(=O)OCC(=O)c1cc(C)n(CC2CCCO2)c1C` (configuration not stated), the activity in assay [1] is 44%; in assay [2], 23.6%.

Take `Fc1ccc(/C=N/Nc2nc(-c3cccnc3)nc3ccccc23)cc1`: the activity in assay [1] amounted to 50.8%; in assay [2], 19.2%.

For the compound `COc1ccccc1N1CCN(c2ccc3ccccc3n2)CC1`, the activity in assay [1] is 38.5%; in assay [2], 24.1%.

On to `CCOC(=O)C1CCN(C(=O)C2c3ccccc3C(=O)N(C)C2c2ccc(OC)cc2)CC1` (configuration not stated), for which the figures for the activity in assay [1] and in assay [2] were 66.1% and 60.9%, respectively.

As for `O=C(N/N=C/C(Cl)=C/c1ccccc1)c1ccccn1`, the activity worked out at 61.2% in assay [1] and 42.8% in assay [2].

On to `CCCCCCCCCCCCCCCC[N+](C)(C)CCl`, for which the results for the activity in assay [1] and in assay [2] were 96% and 94.3%, respectively.
